Laboratory results taken from the OligoGym collection.

target: TELO2; test: pooled miR-30 sensor sort-seq; sequence = guide strand; details: shRNA
Also: reference of the scale not given here.

| Sequence | sensor-assay potency score (higher = more potent) |
| --- | --- |
| TAGGCATCGATGTGGAAGCGAA | -1.36 |
| TTCTGGGTCATCACAAACTGGG | -0.844 |
| TGTAAGAACAGAAGCTTCTGGG | 0.738 |

target: TFAP4; test: as above; details: shRNA

| Sequence | sensor-assay potency score (higher = more potent) |
| --- | --- |
| TTCACGATGACAGCTCGCCGCT | -1.34 |
| TTCGTCCTTGTCCTCTGCCCGC | -1.28 |
| TTCCCGCTCCAGCTTCTCCTGG | -1.47 |
| TGCTGAGCTTCTCTCCGTCTGT | -0.432 |
| AATCACCTTGAGCTTTTCCGGG | -1.02 |
| TTCTCTCCGTCTGTGTGGGGGA | -0.652 |
| TTGAGGGACTGGAATCCCGCGT | -0.113 |
| TTGCTGTTGGCGATCTCCCGCC | -0.484 |
| ATCACCTTGAGCTTTTCCGGGT | -0.563 |
| TACATGTGGGCCTCCAGCGAGC | -1.01 |
| TCGTCCTCCCAGATGTCCGGGG | -0.989 |
| TTGGCAAGGCTACAGAGCCCTC | -1.54 |

target: TFEB; test: as above; details: shRNA

| Sequence | sensor-assay potency score (higher = more potent) |
| --- | --- |
| TAGCAGTGAGTCGTCCAGGAGC | -1.35 |
| AAGGACATCGTCCAGACGCATA | -1.55 |
| TCTCCTTTCAATTAAGTTGTGA | -0.161 |
| TCATTGATGTTGAACCTTCGTC | -0.00793 |
| TAGCGTGTTGGGCATCTGCATT | -1.17 |
| ATCTGTGAGCTCTCGCTTCTGG | -0.356 |
| TTGATGTTGAACCTTCGTCTCC | -0.765 |
| TACACATTCAGGTGGCTGCTGG | -0.605 |
| TTCGCTAGGCAGCTCCTGCTTC | -0.419 |
| TTGTTGGTCATCTCCAGGCGGC | -1.28 |
| TTGCAGGTCCTTCTGCATCCTC | -1.28 |

target: TFPI2; test: as above; details: shRNA

| Sequence | sensor-assay potency score (higher = more potent) |
| --- | --- |
| TTTATATCTTATGCATTGCAAG | -1.47 |
| TACAAGTAGCTTCATCTGGAAA | -1.17 |
| TCTCACAAACAGTTGAACCATA | -1.02 |
| TTAGATTAAAGAAATACTTTTC | -0.873 |
| TAGGTGAAAGCATCACAGGTTC | -0.157 |
| TATAGGTGAAAGCATCACAGGT | -0.811 |
| TCATCTTTTGGACTGTAGCAAA | -1.13 |
| TTATTCTTCAGATACAACCATA | -1.04 |
| TTGGATTAAAATAATAGCGAGT | -0.659 |
| TTGTATTAATAAAAACTGGTGA | -0.407 |
| TACCTGTCGTAGTAGTAACGGA | -0.941 |
| TGTCGTAGTAGTAACGGAGAAG | -1.18 |
